Inconclusive results are not listed. Where a call stands in place of a potency, no number is given. Activity calls are given as the source filed them. Unless noted, the call rests on the fitted dose curve; in most records, active means well fitted curve in the direction sought with a large enough effect in the repeat runs; inconclusive means weak or mixed curves; inactive means no such curve, though single readings can be large; an effect the other way counts as inactive or inconclusive.
Assays:
[1] = qHTS assay for small molecule agonists of the p53 signaling pathway (AID 651631; calls by dose curve; further: nearly all actives have a fitted effect of over 15% in size; further: potency means the concentration at half of the fitted maximal effect); details: HCT-116 p53RE-bla reporter, beta-lactamase FRET ratio, 16 h; series mostly up to 73.3 µM
Method in brief: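 Read-out is beta-lactamase FRET fluorescence measured 2 h after substrate addition at room temperature, in HCT-116 cells with a p53 response element-driven reporter exposed to compounds for 16 h at 37 °C.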

[2] = qHTS assay for small molecule agonists of the p53 signaling pathway - cell viability (AID 651633; calls by dose curve; further: nearly all actives have a fitted effect of over 30% in size; further: potency means the concentration at half of the fitted maximal effect); details: p53RE-bla HCT-116 viability, ATP luminescence, 16 h; series mostly up to 83.3 µM
Method in brief: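 Viability counter-read: CellTiter-Glo luminescence (30 min, room temperature) in the same p53RE-bla plates. These plates had been exposed to compounds for 16 h at 37 C.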

[3] = qHTS assay for small molecules that induce genotoxicity in human embryonic kidney cells expressing luciferase-tagged ATAD5 - cell viability (AID 651634; calls by dose curve; further: nearly all actives have a fitted effect of over 25% in size; further: potency means the concentration at half of the fitted maximal effect); details: HEK293T ATAD5-luc cells viability, CellTiter-Fluor, 15.5 h; series mostly up to 83.3 µM
Method in brief: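 15.5 hr compound or vehicle exposure of HEK293T cells expressing luciferase-tagged ATAD5 at 37C; live-cell protease activity is read by fluorescence after 30 min of CellTiter-Fluor.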

[4] = qHTS assay for small molecule disruptors of the mitochondrial membrane potential (AID 720635); details: HepG2 mitochondrial membrane potential, Mito-MPS dye ratio; series mostly up to 83.2 µM; further: potency means the concentration at half of the fitted maximal effect
Method in brief: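 Mitochondrial membrane potential tracked with Mito-MPS dye, red aggregates (ex 540/em 590 nm) against green monomers (ex 490/em 535 nm). Compound treatment 1 hr at 37C, dye 30 min in HepG2.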

[5] = qHTS assay to test for compound auto fluorescence at 590 nm (red) in HepG2 cells (AID 720674); details: HepG2 autofluorescence, red 540/590 nm, 1 h; series mostly up to 46 µM
Method in brief: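 We screened compounds on adherent HepG2 cells, incubating them for an hour at 37 C in 5% CO2 before reading emission at 590 nm under 540 nm excitation; values reflect equivalence to Rose Bengal sodium fluorescence.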

[6] = qHTS assay to test for compound auto fluorescence at 535 nm (green) in HepG2 cells (AID 720675); details: green autofluorescence 485/535 nm, 1 h; series mostly up to 46 µM
[7] = qHTS assay to test for compound auto fluorescence at 460 nm (blue) in HEK293 cells (AID 720678); details: blue autofluorescence 405/460 nm; series mostly up to 46 µM; further: potency means the concentration at half of the fitted maximal effect
Method in brief: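 HEK293, 2,000 cells/well, 10% dialyzed FBS; attach 4-5 hr 37C; pin compound or DMSO; o/n 37C/5% CO2; fluorescence 405/460 nm; triamterene-equivalent units.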

[8] = qHTS assay to test for compound auto fluorescence at 590 nm (red) in HEK293 cells (AID 720679); details: red autofluorescence 540/590 nm; series mostly up to 46 µM
Method in brief: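 Intensity at 540nm excitation and 590nm emission is reported as Rose Bengal sodium-equivalent autofluorescence. Measurements followed overnight exposure (37C, 5% CO2) of HEK293 cells, 2,000 per well, to 23 nL compound.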

[9] = qHTS assay for small molecule disruptors of the mitochondrial membrane potential - cell viability (AID 720634; calls by dose curve; further: nearly all actives have a fitted effect of over 20% in size; further: potency means the concentration at half of the fitted maximal effect); details: HepG2 viability, ATP luminescence (CellTiter-Glo), 1 h; series mostly up to 83.2 µM
Method in brief: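 In this qHTS format, HepG2 cells plated overnight were pinned with compound, incubated 1 hr, and assayed for ATP luminescence with CellTiter-Glo after m-MPI dye addition.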

[10] = qHTS assay for small molecules that induce genotoxicity in human embryonic kidney cells expressing luciferase-tagged ATAD5 (AID 651632); details: HEK293T ATAD5-luciferase induction, 16 h; series mostly up to 83.3 µM; further: nearly all actives have a fitted effect of over 15% in size; further: potency means the concentration at half of the fitted maximal effect
Method in brief: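 Concentration-response screen for ATAD5 upregulation in HEK293T luciferase reporter cells; 16 hr treatment at 37C, then luminescence after 30 min with Amplite at room temperature.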
Tags describe the fitted curve by direction and shape or compound fluorescence and quenching.

Row | SMILES | Potency [1] | Potency [2] | Potency [3] | Potency [4] | outcome [5] | Potency [6] | Potency [7] | outcome [8] | Potency [9] | Potency [10]
1 | CC[C@H]1OC(=O)C[C@@H](O)[C@H](C)[C@@H](O[C@@H]2O[C@H](C)[C@@H](O)[C@H](N(C)C)[C@H]2O)[C@@H](CCN2C[C@H](C)C[C@H](C)C2)C[C@@H](C)C(=O)/C=C/C(C)=C/[C@@H]1CO[C@@H]1O[C@H](C)[C@@H](O)[C@@H](OC)[C@H]1OC | inactive | inactive | inactive | inactive | inactive | inactive | inactive | inactive | – | –
2 | O=C1CC[C@@H](C(=O)N[C@H]2C[C@@H]2c2ccccc2)N1 | inactive | inactive | inactive | inactive | inactive | inactive | inactive | inactive | inactive | –
3 | CC(C)(COP(=O)(O)OP(=O)(O)OC[C@H]1O[C@@H](n2cnc3c(N)ncnc32)[C@H](O)[C@@H]1OP(=O)(O)O)C(O)C(=O)NCCC(=O)NCCS (stereo partly drawn) | inactive | inactive | inactive | inactive | inactive | – | inactive | inactive | inactive | –
4 | O=C(O)/C=C/C(=O)Nc1ccc(S(=O)(=O)Nc2nccs2)cc1 | inactive | inactive | inactive | inactive | inactive | inactive | inactive | inactive | inactive | –
5 | Cc1onc(-c2c(F)cccc2Cl)c1C(=O)N[C@@H]1C(=O)N2[C@@H]1SC(C)(C)[C@@H]2C(=O)O | inactive | inactive | – | inactive | inactive | inactive | inactive | inactive | inactive | –
6 | O=C1OC(O)C(C(Cl)Cl)=C1Cl (stereo not drawn) | 14.1 µM (active) | 15.8 µM (active) | – | 63 µM (active) | inactive | inactive | inactive | inactive | – | –
7 | O=C(O)C[C@H](O)C[C@H](O)/C=C/c1c(C2CC2)nc2ccccc2c1-c1ccc(F)cc1 | inactive | – | inactive | – | inactive | inactive | inactive | inactive | inactive | –
8 | FC(F)(F)C(F)(F)C(F)(F)C(F)(F)C(F)(F)F | inactive | – | inactive | inactive | inactive | inactive | inactive | inactive | inactive | –
9 | CN1C(C(=O)Nc2ccccn2)C(=O)c2sc(Cl)cc2S1(=O)=O (stereo not drawn) | inactive | inactive | inactive | 8.41 µM (active) | – | inactive | inactive | inactive | inactive | –
10 | CC(C)c1ncc([N+](=O)[O-])n1C | inactive | inactive | inactive | inactive | inactive | inactive | inactive | inactive | inactive | –
11 | C=N[C@@H](C(=O)N[C@@H]1C(=O)N2[C@@H]1SC(C)(C)[C@@H]2C(=O)O)c1ccccc1 | inactive | inactive | – | inactive | inactive | inactive | inactive | inactive | inactive | –
12 | COc1ccc(/C=N/NC(=O)c2ccncc2)c(C(=O)O)c1OC | inactive | inactive | inactive | inactive | inactive | inactive | inactive | inactive | inactive | –
13 | COc1cc(NS(C)(=O)=O)ccc1Nc1c2ccccc2nc2ccccc12 | 1.68 µM (active) | 18.8 µM (active) | – | 8.8 µM (active) | inactive | inactive | 11.2 µM [fluorescent] (active) | inactive | inactive | –
14 | CC(C)=CCC/C(C)=C/CC/C(C)=C/CC/C=C(\C)CC/C=C(\C)CCC=C(C)C | inactive | inactive | inactive | inactive | inactive | inactive | inactive | inactive | inactive | –
15 | CCOc1ccc(S(=O)(=O)O)c2cccnc12 | inactive | inactive | inactive | inactive | inactive | inactive | inactive | inactive | inactive | –
16 | CO/N=C(\C(=O)N[C@@H]1C(=O)N2C(C(=O)O)=C(CSc3nc(C)c(CC(=O)O)s3)CS[C@H]12)c1csc(N)n1 | inactive | inactive | – | inactive | inactive | inactive | inactive | inactive | inactive | –
17 | CC(C)COC(=O)OCN1C(=O)CN(CCN2CC(=O)N(COC(=O)OCC(C)C)C(=O)C2)CC1=O | 3.76 µM (active) | – | – | inactive | inactive | – | inactive | inactive | inactive | inactive
18 | C[C@]12O[C@H](C[C@]1(O)CO)n1c3ccccc3c3c4c(c5c6ccccc6n2c5c31)CNC4=O | 0.075 µM (active) | 0.944 µM (active) | 4.73 µM (active) | 3.76 µM (active) | inactive | inactive | inactive | inactive | inactive | –
19 | CC[C@@H](C(=O)[C@@H](C)[C@@H](O)[C@H](C)CCc1ccc(C)c(O)c1C(=O)O)[C@H]1O[C@](CC)([C@H]2CC[C@](O)(CC)[C@H](C)O2)C[C@@H]1C | 23.7 µM (active) | 26.6 µM (active) | – | 1.06 µM (active) | inactive | inactive | inactive | inactive | 5.96 µM (active) | –
20 | Cc1cc(-c2ccc(N=Nc3ccc4c(S(=O)(=O)O)cc(S(=O)(=O)O)c(N)c4c3O)c(C)c2)ccc1N=Nc1ccc2c(S(=O)(=O)O)cc(S(=O)(=O)O)c(N)c2c1O | inactive | inactive | 13.3 µM (active) | – | inactive | inactive | inactive | inactive | inactive | –

Row | SMILES | Potency [1] | Potency [2] | Potency [3] | Potency [4] | outcome [5] | Potency [6] | Potency [7] | outcome [8] | Potency [9] | Potency [10]
21 | CC(C)OC(=O)Nc1ccc2nc(-c3cscn3)[nH]c2c1 | 2.37 µM (active) | inactive | inactive | 9.87 µM (active) | – | inactive | inactive | inactive | – | –
22 | CCN(CC)CCn1c(=O)c(Cc2ccc(OC)cc2)nc2ccccc21 | – | inactive | inactive | inactive | inactive | inactive | inactive | inactive | inactive | inactive
23 | N[C@H](CO)C(=O)O | – | inactive | – | – | inactive | inactive | inactive | inactive | inactive | inactive
24 | Oc1ccc(Cl)cc1C1CCCC1 | – | inactive | inactive | 3.86 µM (active) | inactive | inactive | inactive | inactive | – | inactive
25 | NCc1cccc(C2CCN(C(=O)c3ccc(C#Cc4ccccc4F)o3)CC2)c1 | – | 61.1 µM (active) | – | inactive | inactive | inactive | inactive | inactive | inactive | inactive
26 | CC[C@H](C)C(=O)O[C@H]1CCC=C2C=C[C@H](C)[C@H](CC[C@@H]3C[C@@H](O)CC(=O)O3)[C@H]21 | – | inactive | inactive | – | inactive | inactive | inactive | inactive | inactive | inactive
27 | O=C1CCCCCCCCCCCCCC1 | – | inactive | inactive | 48.6 µM (active) | inactive | inactive | inactive | inactive | inactive | inactive
28 | COc1cc2c(cc1OC)[C@@H](Cc1cc(OC)c(OC)c(OC)c1)[N+](C)(CCCOC(=O)CC/C=C/CCC(=O)OCCC[N+]1(C)CCc3cc(OC)c(OC)cc3[C@H]1Cc1cc(OC)c(OC)c(OC)c1)CC2 (stereo partly drawn) | – | inactive | inactive | inactive | – | – | inactive | inactive | inactive | inactive
29 | C[C@H]1O[C@@H](O[C@H]2CC[C@@]3(C)[C@H](CC[C@@H]4[C@@H]3C[C@@H](O)[C@]3(C)[C@@H](C5=CC(=O)OC5)CC[C@]43O)C2)C[C@H](O)[C@@H]1O[C@H]1C[C@H](O)[C@H](O[C@H]2C[C@H](O)[C@H](O[C@@H]3O[C@H](CO)[C@@H](O)[C@H](O)[C@H]3O)[C@@H](C)O2)[C@@H](C)O1 | – | 0.168 µM (active) | – | 1.68 µM (active) | – | inactive | inactive | inactive | inactive | inactive
30 | Cc1ccc2nc(-c3ccc(N)cc3)sc2c1S(=O)(=O)O | – | inactive | inactive | – | – | inactive | – | inactive | – | 0.85 µM (active)
31 | O=C1CCC(c2ccc(-n3ccnc3)cc2)=NN1 | – | inactive | inactive | inactive | inactive | inactive | inactive | inactive | inactive | inactive
32 | C[N+](C)(C)CCOP(=O)(O)OP(=O)([O-])OC[C@H]1O[C@@H](n2ccc(N)nc2=O)[C@H](O)[C@@H]1O | – | inactive | inactive | inactive | inactive | inactive | inactive | inactive | inactive | inactive
33 | CN1CCN(CCCN2c3ccccc3Sc3ccc(C(F)(F)F)cc32)CC1 | – | 29.8 µM (active) | – | – | inactive | inactive | inactive | inactive | – | inactive
34 | CCCCCCCCCCCCCCCCC(C(=O)O)C(O)(CC(=O)O)C(=O)O (stereo not drawn) | – | 29.8 µM (active) | inactive | – | inactive | inactive | inactive | inactive | inactive | inactive
35 | O=[N+]([O-])c1ccc(O)c2ncccc12 | – | 26.6 µM (active) | 21.1 µM (active) | 6.68 µM (active) | inactive | – | inactive | inactive | – | inactive
36 | CC[C@@]1([C@@H]2O[C@@H]([C@H]3O[C@@](O)(CO)[C@H](C)C[C@@H]3C)C[C@@H]2C)CC[C@H]([C@]2(C)CC[C@]3(C[C@H](O)[C@@H](C)[C@@H]([C@@H](C)[C@@H](OC)[C@H](C)C(=O)O)O3)O2)O1 (stereo in doubt) | – | inactive | – | – | inactive | inactive | inactive | inactive | – | inactive
37 | CCSCC | – | inactive | inactive | – | inactive | inactive | inactive | inactive | inactive | inactive
38 | CCC(NC(C)C)C(O)c1ccc(O)c(O)c1 (stereo not drawn) | – | inactive | inactive | inactive | inactive | inactive | inactive | inactive | inactive | inactive
39 | CCOc1ccc([N+](=O)[O-])cc1 | – | 62 µM (active) | – | 3.91 µM (active) | – | inactive | inactive | inactive | 55.3 µM (active) | inactive
